In PubChem BioAssay:
Active and inactive are the calls of the source.

What was measured:
[1] = system: Wnt5a (protein binding on small-molecule microarray); test: Wnt5a binders on small-molecule microarray, primary screen, biophysical, 635/667 nm fluorescence (AID 1142); conditions: 635 nm fluorescence, higher = more signal;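 further: fluorescence read at 667 nm with signal to noise per printed feature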
[2] = cell viability in Huh7 cells, primary screen, cytotoxicity control for HCV replication inhibitor project, CellTiter-Glo luminescence, basal, 48 h (AID 1143); conditions: Huh7 HCV replicon, higher = more signal, called active from +8 up or from −8 down;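 further: Huh7 hepatoma cells carrying a hepatitis C replication reporter with no stimulus; test concentration not given here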
[3] = CREB reporter modulators without forskolin, primary screen, cell-based, PC12, CRE-LacZ reporter, unstimulated (AID 1145); conditions: no forskolin, luminescence, 4.5 h, higher = more signal, called active from +8 up or from −8 down
[4] = CREB reporter modulators under forskolin, primary screen, cell-based, PC12, CRE-LacZ reporter, forskolin-stimulated (AID 1146); conditions: luminescence, 4.5 h, higher = more signal, called active from +8 up or from −8 down;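 further: PC12 cells with 6xCRE LacZ reporter stimulated by forskolin 10 µM; beta-galactosidase reporter signal reflecting CREB driven transcription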
[5] = biological target: Streptavidin (Streptomyces avidinii) (UniProt P22629); test: streptavidin binders on small-molecule microarray, primary screen, artefact control for SMM compound annotation, biophysical, 635/667 nm fluorescence (AID 1147); conditions: streptavidin binding, higher = more signal;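 further: signal reflects streptavidin binding to arrayed compounds as a control protein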
Chain of Streptavidin (Streptomyces avidinii) (P22629 whole entry, looked up): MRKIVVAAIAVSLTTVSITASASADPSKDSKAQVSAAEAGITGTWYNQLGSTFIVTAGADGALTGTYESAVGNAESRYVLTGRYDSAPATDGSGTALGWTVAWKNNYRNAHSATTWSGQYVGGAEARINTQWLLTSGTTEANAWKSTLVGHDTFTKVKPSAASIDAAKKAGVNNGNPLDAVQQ

[6] = small-molecule binders of probe aInhba, primary screen, biochemical, small-molecule microarray, 635/667 nm fluorescence (AID 1148); conditions: higher = more signal;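 further: score merges 667nm spot fluorescence with signal-to-noise for antibody binding to printed compounds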
Torsin-1A (Homo sapiens) [7] = biological target: Torsin-1A (Homo sapiens) (UniProt O14656); test: torsin A binders from cell lysate, primary screen, small-molecule microarray, wild-type, 635/667 nm (AID 1149); conditions: COS7 hTOR1A-WT lysate, 635 nm fluorescence, higher = more signal
Chain of Torsin-1A (Homo sapiens) (O14656 whole entry, looked up): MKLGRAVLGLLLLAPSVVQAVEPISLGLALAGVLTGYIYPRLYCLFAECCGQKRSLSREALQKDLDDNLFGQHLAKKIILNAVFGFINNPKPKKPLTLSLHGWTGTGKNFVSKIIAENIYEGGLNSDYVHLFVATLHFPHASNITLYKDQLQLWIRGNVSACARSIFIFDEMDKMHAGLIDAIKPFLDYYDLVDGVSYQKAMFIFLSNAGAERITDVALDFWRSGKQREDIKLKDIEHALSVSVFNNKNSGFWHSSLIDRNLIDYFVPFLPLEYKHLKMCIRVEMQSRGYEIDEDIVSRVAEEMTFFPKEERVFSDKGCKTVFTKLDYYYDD

Torsin-1A (Homo sapiens) [8] = biological target: Torsin-1A (Homo sapiens) (UniProt O14656); test: small-molecule binders of mutant TOR1A in lysate, primary screen, cell lysate, small-molecule microarray, COS7 lysate, 635/667 nm fluorescence (AID 1150); conditions: COS7 hTOR1A mutant lysate, 635 nm fluorescence, higher = more signal;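 further: score pools 667 nm emission and signal to noise measuring lysate protein binding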
[9] = system: Sonic hedgehog protein (Shh); test: small-molecule binders of Shh protein, primary screen, biochemical, small-molecule microarray, 635/667 nm fluorescence (AID 1151); conditions: small-molecule microarray binding, 635 nm fluorescence; higher = more signal;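 further: Shh protein binding to compounds spotted on small-molecule microarray slides; score combines spot fluorescence intensity with signal-to-noise across triplicate slides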
[10] = E. coli DRC41 culture turbidity changes, primary screen, E. coli filamentation inducer project, strain DRC41, OD650, 48 h (AID 1152);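 further: E. coli MC1000 strain DRC41 lacking acrAB efflux pump and sulA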; conditions: E. coli DRC41 (acrAB sulA), higher = more signal, called active from +8 up or from −8 down
[11] = small-molecule binders of probe aLefty1, primary screen, biochemical, small-molecule microarray, 635/667 nm fluorescence (AID 1153); conditions: higher = more signal;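 further: score merges spot fluorescence with signal-to-noise ratio from the scanned slide images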
[12] = PSAC antagonists in infected red cells, primary screen, cell-based, P. falciparum Indochina, OD700, 1 h (AID 1154); conditions: P. falciparum Indochina infected RBC osmotic lysis, higher = more signal, called active from +8 up or from −8 down
[13] = PSAC antagonists in infected red cells, primary screen, cell-based, P. falciparum Indochina, OD700, 2 h (AID 1155);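 further: lysis reports solute entry through the parasite surface anion channel PSAC; channel blockers reduce lysis of infected cells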; conditions: P. falciparum Indochina infected erythrocytes, osmotic lysis OD700; higher = more signal, called active from +8 up or from −8 down
[14] = osmotic lysis modulators in infected erythrocytes, primary screen, PSAC antagonist project, cell-based, P. falciparum Indochina, OD700, 3 h (AID 1156); conditions: higher = more signal, called active from +8 up or from −8 down
[15] = PSAC antagonists in infected red cells, primary screen, cell-based, P. falciparum Indochina, OD700, 18 h (AID 1157); conditions: P. falciparum Indochina infected erythrocytes, osmotic lysis OD700, 18 h; higher = more signal, called active from +8 up or from −8 down
[16] = modulators of S6 phosphorylation in cells, primary screen, cell-based, A549, cytoblot, luminescence, serum-stimulated (AID 1158); conditions: A549 phospho-S6 cytoblot, 5 h, higher = more signal;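 further: serum-stimulated A549 lung adenocarcinoma cells; signal is phosphorylated S6 detected by cytoblot immunostaining with HRP secondary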
[17] = biological target: NADPH oxidase 2 (Homo sapiens) (UniProt P04839); test: NOX2-dependent H2O2 signal modulators, primary screen, NOX inhibitor project, cell-based, HEK293-NOX2, PMA-stimulated, Amplex Red fluorescence (AID 1159); conditions: 45 min, higher = more signal, called active from +8 up or from −8 down; further: test concentration not given here
Chain of NADPH oxidase 2 (Homo sapiens) (P04839 whole entry, looked up): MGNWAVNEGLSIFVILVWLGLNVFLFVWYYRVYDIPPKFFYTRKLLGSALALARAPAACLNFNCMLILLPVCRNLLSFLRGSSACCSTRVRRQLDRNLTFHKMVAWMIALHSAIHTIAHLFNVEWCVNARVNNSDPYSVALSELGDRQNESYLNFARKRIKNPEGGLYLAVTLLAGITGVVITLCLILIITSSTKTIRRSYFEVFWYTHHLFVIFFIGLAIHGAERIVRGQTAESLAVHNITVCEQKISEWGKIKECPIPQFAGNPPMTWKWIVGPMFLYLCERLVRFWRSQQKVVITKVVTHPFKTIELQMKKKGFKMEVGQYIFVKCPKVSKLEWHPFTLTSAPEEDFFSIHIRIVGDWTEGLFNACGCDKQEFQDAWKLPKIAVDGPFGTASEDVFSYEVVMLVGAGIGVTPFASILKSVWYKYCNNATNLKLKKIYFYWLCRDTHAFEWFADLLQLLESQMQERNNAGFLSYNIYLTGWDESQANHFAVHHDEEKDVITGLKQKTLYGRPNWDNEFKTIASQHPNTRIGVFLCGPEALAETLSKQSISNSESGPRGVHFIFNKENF

[18] = biological target: NADPH oxidase 4 (Homo sapiens) (UniProt Q9NPH5); test: NOX4-dependent H2O2 signal modulators, primary screen, NOX inhibitor project, cell-based, HEK293-NOX4, tetracycline-induced, Amplex Red fluorescence (AID 1160); conditions: 45 min, higher = more signal, called active from +8 up or from −8 down
Chain of NADPH oxidase 4 (Homo sapiens) (Q9NPH5 whole entry, looked up): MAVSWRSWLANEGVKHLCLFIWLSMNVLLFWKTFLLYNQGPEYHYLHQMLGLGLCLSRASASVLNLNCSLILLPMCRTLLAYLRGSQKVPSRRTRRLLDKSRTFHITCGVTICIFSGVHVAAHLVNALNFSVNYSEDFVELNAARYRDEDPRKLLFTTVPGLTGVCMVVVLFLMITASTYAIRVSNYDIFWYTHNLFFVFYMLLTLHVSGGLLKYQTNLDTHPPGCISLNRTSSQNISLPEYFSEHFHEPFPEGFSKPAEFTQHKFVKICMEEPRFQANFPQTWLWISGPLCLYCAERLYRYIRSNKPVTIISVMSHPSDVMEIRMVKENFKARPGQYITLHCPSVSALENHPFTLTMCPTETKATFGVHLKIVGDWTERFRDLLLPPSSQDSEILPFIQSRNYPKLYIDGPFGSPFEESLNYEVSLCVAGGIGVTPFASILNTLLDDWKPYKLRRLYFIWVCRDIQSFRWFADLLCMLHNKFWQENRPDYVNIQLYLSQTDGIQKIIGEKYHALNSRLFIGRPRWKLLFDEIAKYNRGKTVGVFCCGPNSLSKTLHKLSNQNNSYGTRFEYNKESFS

[19] = biological target: NADPH oxidase 5 (Homo sapiens) (UniProt Q96PH1); test: NOX5-dependent H2O2 signal modulators, primary screen, NOX inhibitor project, cell-based, HEK293-NOX5, Amplex Red fluorescence (AID 1161); conditions: HEK293-NOX5, ionomycin, 45 min, higher = more signal
Chain of NADPH oxidase 5 (Homo sapiens) (Q96PH1 whole entry, looked up): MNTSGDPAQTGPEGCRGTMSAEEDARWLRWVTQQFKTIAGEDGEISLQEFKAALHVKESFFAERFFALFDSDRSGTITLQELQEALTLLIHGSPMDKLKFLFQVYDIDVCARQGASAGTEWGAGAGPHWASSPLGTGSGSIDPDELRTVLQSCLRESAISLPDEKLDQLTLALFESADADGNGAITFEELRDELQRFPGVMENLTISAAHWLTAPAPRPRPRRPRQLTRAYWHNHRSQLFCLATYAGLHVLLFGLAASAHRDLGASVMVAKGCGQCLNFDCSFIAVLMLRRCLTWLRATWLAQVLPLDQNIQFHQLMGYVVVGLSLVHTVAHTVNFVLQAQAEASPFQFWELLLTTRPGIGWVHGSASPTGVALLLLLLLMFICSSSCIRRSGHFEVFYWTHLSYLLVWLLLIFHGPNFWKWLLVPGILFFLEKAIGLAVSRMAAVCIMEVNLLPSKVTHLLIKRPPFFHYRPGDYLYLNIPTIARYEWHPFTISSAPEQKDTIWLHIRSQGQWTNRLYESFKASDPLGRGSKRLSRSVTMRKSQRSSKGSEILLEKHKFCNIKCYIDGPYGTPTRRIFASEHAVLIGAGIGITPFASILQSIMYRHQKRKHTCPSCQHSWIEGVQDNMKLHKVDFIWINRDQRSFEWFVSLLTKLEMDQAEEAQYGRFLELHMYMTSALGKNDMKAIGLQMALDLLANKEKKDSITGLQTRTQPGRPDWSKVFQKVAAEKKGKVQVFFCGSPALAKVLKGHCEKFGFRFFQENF

[20] = A549 cell viability effects, profiling panel, calcein-AM fluorescence, 48 h, basal (AID 1162); conditions: higher = more signal; further: test concentration not given here

Row | SMILES | composite z-score [1] | z-score [2] | z-score [3] | z-score [4] | composite z-score [5] | composite z-score [6] | composite z-score (Torsin-1A (Homo sapiens) [7]) | composite z-score (Torsin-1A (Homo sapiens) [8]) | composite z-score [9] | z-score [10] | composite z-score [11] | z-score [12] | z-score [13] | z-score [14] | z-score [15] | z-score [16] | z-score [17] | z-score [18] | z-score [19] | z-score [20]
1 | CC(C)[Si](C#C[Si](C(C)C)(C(C)C)C(C)C)(O[C@H](C)c1cn([C@H](C)c2ccccc2)nn1)C(C)C | 0.0985 | -1.48 (inactive) | -0.332 (inactive) | -1.59 (inactive) | 0.434 | -0.0209 | 0.144 | 0.477 | 1.14 | 2.49 (inactive) | 0.241 | 0.792 (inactive) | -0.533 (inactive) | -0.926 (inactive) | -1.01 (inactive) | 0.728 | 0.586 (inactive) | 0.587 (inactive) | 0.265 | 2.27
2 | C=CCNC(=O)[C@@H]1[C@H]2C(=O)O[C@H](c3ccccc3)[C@H](c3ccccc3)N2[C@H](c2ccc(O)cc2)[C@@]12C(=O)Nc1ccccc12 | 0.154 | -2.84 (inactive) | -0.348 (inactive) | -1.3 (inactive) | -0.171 | -0.218 | -0.0795 | -0.264 | 1.05 | 1.88 (inactive) | -0.22 | 3.11 (inactive) | 0.87 (inactive) | 0.253 (inactive) | 0.983 (inactive) | 0.686 | -0.00775 (inactive) | -1.9 (inactive) | -1.37 | 0.106
3 | [N-]=[N+]=NCc1ccccc1C[C@@]1(C(=O)NCc2ccccc2)N=C(c2ccc(OCCCO)cc2)O[C@@H]1c1ccccc1 | 0.238 | -5.27 (inactive) | 0.596 (inactive) | -0.942 (inactive) | 0.229 | -0.025 | 0.0526 | 1.48 | -0.353 | 1.75 (inactive) | 0.277 | 21 (active) | 5.58 (inactive) | 1.81 (inactive) | -0.217 (inactive) | 0.969 | 1.2 (inactive) | 0.964 (inactive) | 0.0832 | -2.22
4 | COc1ccc(/C=C/C(=O)c2cccc(OCC(=O)OC(C)(C)C)c2)cc1 | -0.132 | -0.385 (inactive) | 0.622 (inactive) | -0.588 (inactive) | -0.152 | -0.363 | 0.349 | 0.179 | -0.139 | 1.42 (inactive) | -0.113 | 30.9 (active) | 25.8 (active) | 0.746 (inactive) | 1.41 (inactive) | 0.112 | -1.32 (inactive) | 0.197 (inactive) | -3.7 | 0.764
5 | C=C(C(=O)CC[C@H](OC(C)=O)c1ccc(CO)o1)C(C)C | 0.0615 | -4.37 (inactive) | 1.09 (inactive) | -0.949 (inactive) | -0.469 | 0.353 | 0.154 | -0.248 | 0.937 | 1.27 (inactive) | -0.215 | 1.55 (inactive) | -0.558 (inactive) | 0.68 (inactive) | -1.83 (inactive) | 2.5 | -0.0262 (inactive) | 0.382 (inactive) | -0.706 | -0.708
6 | CC(C)C(CO)N1C(=O)[C@@H]2[C@H]3C(=O)OCC=C[C@H]3OC23C=CCN(Cc2ccccc2)C(=O)[C@@H]13 (stereo not given in full) | -0.353 | -0.524 (inactive) | 0.325 (inactive) | 0.559 (inactive) | -1.32 | -0.195 | -0.411 | -1.02 | 0.565 | 1.64 (inactive) | -0.268 | 0.379 (inactive) | -0.0407 (inactive) | 1.32 (inactive) | -0.16 (inactive) | -0.257 | 1.5 (inactive) | 0.118 (inactive) | 1.61 | -0.769
7 | COCCOC(=O)N1C(=O)[C@@]2(c3cc(C#CCNC(N)=O)ccc31)[C@H](C(=O)NC[C@H](O)c1ccccc1)[C@H]1C(=O)O[C@H](c3ccccc3)[C@H](c3ccccc3)N1[C@@H]2c1ccc(O)cc1 | 0.226 | -1.19 (inactive) | -1.02 (inactive) | -0.899 (inactive) | 0.0489 | -0.128 | 0.397 | 0.393 | 0.746 | 2.05 (inactive) | -0.196 | 0.532 (inactive) | -1.33 (inactive) | 0.527 (inactive) | -1.55 (inactive) | 1.57 | 1.46 (inactive) | 0.692 (inactive) | 0.776 | 0.834
8 | C=CCN1C(=O)[C@]2(O[C@H](CCn3cc([C@H](O)c4ccccc4)nn3)[C@@H]([Si](C)(C)c3ccc(OC)cc3)[C@@H]2C)c2cc(N3CCOC3=O)ccc21 | -0.185 | -5.33 (inactive) | 2.8 (inactive) | -2.35 (inactive) | -0.0082 | -0.224 | 0.772 | 0.76 | -0.429 | 1.46 (inactive) | -0.417 | 4.38 (inactive) | -0.527 (inactive) | 1.03 (inactive) | -1.58 (inactive) | 0.348 | -0.122 (inactive) | 1.61 (inactive) | -2.66 | 0.0522
9 | COc1c(C)cc(-c2cc3c(c(CCc4ccccc4)n2)[Si](C(C)C)(C(C)C)OC3)cc1C | -0.0652 | 0.236 (inactive) | 0.12 (inactive) | -0.867 (inactive) | -0.0683 | 0.0659 | 0.367 | 0.362 | 0.981 | 2.56 (inactive) | 0.112 | 1.18 (inactive) | -0.803 (inactive) | -0.428 (inactive) | -1.57 (inactive) | 0.663 | 0.726 (inactive) | 0.907 (inactive) | -0.11 | 0.483
